Assay results: PubChem BioAssay AID504401 (The Scripps Research Institute Molecular Screening Center, 2011)
Unmarked numbers belong to inactive results. The rule behind the calls is not given here.

Tested on: Potassium Channel KATP
Experiment: CYP450 and receptor off-target profile – biochemical, Ricerca HitProfilingScreen, selectivity assay for GPR7 antagonist project, late-stage follow-up (AID 504401)
Conditions: Ricerca radioligand binding and CYP450 panel, at 10 µM, hits give high values

SMILES: COc1ccc(Oc2c(Cl)cnn(-c3cc(C)cc(C)c3)c2=O)cc1
- inhibition: 11%
